# From PubChem BioAssay (NCI)
# The panel holds about 79,000 compounds, 15% with a hit somewhere; the sample as a whole holds those more often. Values without a mark were called inactive. Active and inactive are the calls of the source. No stated cut-off is given here; in the data, active means growth inhibition above about 70%; inactive means the rest.
# Experiments:
# [1] = NCI Yeast Anticancer Drug Screen. Data for the rad52 strain (AID 147);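 further: 0% = growth of vehicle-treated control cultures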; settings: S. cerevisiae rad52 mutant growth inhibition, hits give high values
# Method in brief: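 The repair-mutant yeast strain was incubated with compounds, then growth was read and inhibition derived relative to vehicle.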
# [2] = NCI Yeast Anticancer Drug Screen. Data for the wt1 strain (AID 149);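 further: 0% = growth of vehicle-treated wt1 cultures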; settings: S. cerevisiae wt1 strain (SPY 50644) growth inhibition, hits give high values
# Method in brief: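 The wt1 strain was treated with compounds, and growth was compared with vehicle-treated cultures to give inhibition.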
# [3] = NCI Yeast Anticancer Drug Screen. Data for the rad50EPP+ strain (AID 151);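 further: 0% = growth of vehicle-treated control cultures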; settings: S. cerevisiae rad50 mutant strain, hits give high values
# Method in brief: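 Vehicle-normalised growth inhibition; rad50EPP+ yeast strain, altered in DNA damage repair, compound-treated.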
# [4] = NCI Yeast Anticancer Drug Screen. Data for the mgt1 strain (AID 153); settings: S. cerevisiae mgt1 mutant growth inhibition, hits give high values
# Method in brief: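 Vehicle-normalized growth inhibition is determined in mgt1 yeast, a strain selected for a defined alteration in DNA repair or cell cycle control.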
# [5] = NCI Yeast Anticancer Drug Screen. Data for the rad50 strain (AID 155);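 further: 0% = growth of vehicle-only cultures of the same strain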; settings: S. cerevisiae rad50 strain growth inhibition, hits give high values
# Method in brief: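 Cells are treated with compound, grown, and their growth is then scored against vehicle-only cultures of the same repair-deficient yeast strain.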
# [6] = NCI Yeast Anticancer Drug Screen. Data for the mec2-1 strain (AID 157); settings: S. cerevisiae mec2-1 strain, hits give high values
# Method in brief: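 Mutant yeast (mec2-1) grown with compound; growth inhibition relative to vehicle control reported.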
# [7] = NCI Yeast Anticancer Drug Screen. Data for the rad14 strain (AID 159);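 further: 0% = growth of vehicle-treated control cultures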; settings: S. cerevisiae rad14 strain growth inhibition, hits give high values
# Method in brief: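 Readout: yeast growth inhibition, referenced to vehicle-only cultures. Strain bears a defined alteration in DNA damage repair.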
# [8] = NCI Yeast Anticancer Drug Screen. Data for the sgs1 mgt1 strain (AID 161);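 further: 0% = growth of cultures given vehicle only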; settings: S. cerevisiae sgs1 mgt1 strain, hits give high values
# Method in brief: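 Compounds are added to genetically altered yeast, and growth is compared with cultures given vehicle alone to give percent inhibition.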
# [9] = NCI Yeast Anticancer Drug Screen. Data for the CLN2oe strain (AID 163);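 further: 0% = growth of vehicle-only control cultures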; settings: S. cerevisiae CLN2oe strain, hits give high values
# Method in brief: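 Compounds are applied to yeast harbouring a defined cell-cycle control change; reduced growth compared with vehicle-treated controls gives the value.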
# [10] = NCI Yeast Anticancer Drug Screen. Data for the cln2 rad14 strain (AID 165);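 further: 0% = growth equal to vehicle treated cultures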; settings: S. cerevisiae cln2 rad14 strain, hits give high values
# Method in brief: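 Readout is yeast growth inhibition versus vehicle-treated controls, using a strain with cln2 and rad14 alterations exposed to compound.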
# [11] = NCI Yeast Anticancer Drug Screen. Data for the bub3 strain (AID 167); settings: S. cerevisiae bub3 mutant strain, hits give high values
# Method in brief: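 Part of a panel of yeast mutants defective in DNA damage repair or cell cycle regulation. Each strain is grown with compound, and inhibition is calculated relative to solvent-treated cultures.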
# [12] = NCI Yeast Anticancer Drug Screen. Data for the wt2 strain (AID 169);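 further: 0% = growth of vehicle-treated yeast cultures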; settings: S. cerevisiae wt2 strain growth inhibition, hits give high values
# Method in brief: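 Against vehicle-treated controls, the growth of yeast exposed to each compound was compared, and the inhibition was recorded.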
# [13] = NCI Yeast Anticancer Drug Screen. Data for the mlh1 strain (AID 171);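 further: 0% = growth of vehicle-treated control cultures of the same strain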; settings: S. cerevisiae mlh1 strain growth inhibition, hits give high values
# Method in brief: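 Measured: yeast growth. Reference: vehicle-treated controls. Organism: strain with a defined alteration affecting DNA damage repair or cell cycle control, treated with compound.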
# [14] = NCI Yeast Anticancer Drug Screen. Data for the sgs1 strain (AID 173);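 further: 0% = growth of vehicle-only control cultures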; settings: S. cerevisiae sgs1 mutant, hits give high values
# Method in brief: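 Each compound was added to cultures of the altered yeast strain. Growth was recorded, and inhibition was derived by comparison with vehicle controls.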
# [15] = NCI Yeast Anticancer Drug Screen. Data for the mlh1 rad18 strain (AID 175); settings: S. cerevisiae mlh1 rad18 strain growth inhibition, hits give high values
# Method in brief: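 Genetically defined yeast (DNA repair-deficient) exposed to compounds; growth inhibition determined relative to vehicle.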
# [16] = NCI Yeast Anticancer Drug Screen. Data for the rad18 strain (AID 177); settings: S. cerevisiae rad18 mutant growth inhibition, hits give high values
# Method in brief: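 Vehicle-treated cultures served as the baseline for scoring compound-induced growth inhibition in DNA-repair-mutant yeast.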
# [17] = at 5.0 µM (retest, dose inferred, filed as 0.5)
# [18] = at 50.0 µM (retest, dose inferred, filed as 5.0)
compound,measurement,setting,value
CCCCCCCCCCCCCCCCCC(=O)NCCCN(C)C,growth inhibition,[1]; at 1.2 µM,-47%
same,growth inhibition,[1]; at 3.7 µM,-39%
same,growth inhibition,[1]; at 11.0 µM,-44%
same,growth inhibition,[1]; at 33.0 µM,97% (active)
same,growth inhibition,[1]; at 100.0 µM,97% (active)
same,growth inhibition,[2]; at 1.2 µM,-51%
same,growth inhibition,[2]; at 3.7 µM,-58%
same,growth inhibition,[2]; at 11.0 µM,-56%
same,growth inhibition,[2]; at 33.0 µM,98% (active)
same,growth inhibition,[2]; at 100.0 µM,97% (active)
same,growth inhibition,[3]; at 1.2 µM,-37%
same,growth inhibition,[3]; at 3.7 µM,-43%
same,growth inhibition,[3]; at 11.0 µM,33%
same,growth inhibition,[3]; at 33.0 µM,96% (active)
same,growth inhibition,[3]; at 100.0 µM,96% (active)
same,growth inhibition,[4]; at 1.2 µM,-13%
same,growth inhibition,[4]; at 3.7 µM,-11%
same,growth inhibition,[4]; at 11.0 µM,-19%
same,growth inhibition,[4]; at 33.0 µM,98% (active)
same,growth inhibition,[4]; at 100.0 µM,98% (active)
same,growth inhibition,[5]; at 1.2 µM,-27%
same,growth inhibition,[5]; at 3.7 µM,-11%
same,growth inhibition,[5]; [17],33%
same,growth inhibition,[5]; at 11.0 µM,-17%
same,growth inhibition,[5]; at 33.0 µM,94% (active)
same,growth inhibition,[5]; [18],98% (active)
same,growth inhibition,[5]; at 50.0 µM,92.2% (active)
same,growth inhibition,[5]; at 100.0 µM,96% (active)
same,growth inhibition,[6]; at 1.2 µM,-31%
same,growth inhibition,[6]; at 3.7 µM,-31%
same,growth inhibition,[6]; [17],50%
same,growth inhibition,[6]; at 11.0 µM,-45%
same,growth inhibition,[6]; at 33.0 µM,98% (active)
same,growth inhibition,[6]; [18],98% (active)
same,growth inhibition,[6]; at 50.0 µM,93.8% (active)
same,growth inhibition,[6]; at 100.0 µM,98% (active)
same,growth inhibition,[7]; at 1.2 µM,-31%
same,growth inhibition,[7]; at 3.7 µM,-29%
same,growth inhibition,[7]; at 11.0 µM,-40%
same,growth inhibition,[7]; at 33.0 µM,97% (active)
same,growth inhibition,[7]; at 100.0 µM,97% (active)
same,growth inhibition,[8]; [17],-32%
same,growth inhibition,[8]; [18],97% (active)
same,growth inhibition,[8]; at 50.0 µM,93.2% (active)
same,growth inhibition,[9]; at 1.2 µM,-35%
same,growth inhibition,[9]; at 3.7 µM,-37%
same,growth inhibition,[9]; at 11.0 µM,-80%
same,growth inhibition,[9]; at 33.0 µM,97% (active)
same,growth inhibition,[9]; at 100.0 µM,97% (active)
same,growth inhibition,[10]; [17],17%
same,growth inhibition,[10]; [18],97% (active)
same,growth inhibition,[10]; at 50.0 µM,92% (active)
same,growth inhibition,[11]; at 1.2 µM,4%
same,growth inhibition,[11]; at 3.7 µM,6%
same,growth inhibition,[11]; [17],42%
same,growth inhibition,[11]; at 11.0 µM,1%
same,growth inhibition,[11]; at 33.0 µM,98% (active)
same,growth inhibition,[11]; [18],95% (active)
same,growth inhibition,[11]; at 50.0 µM,92.2% (active)
same,growth inhibition,[11]; at 100.0 µM,98% (active)
same,growth inhibition,[12]; at 1.2 µM,-29%
same,growth inhibition,[12]; at 3.7 µM,-27%
same,growth inhibition,[12]; at 11.0 µM,-37%
same,growth inhibition,[12]; at 33.0 µM,97% (active)
same,growth inhibition,[12]; at 100.0 µM,98% (active)
same,growth inhibition,[13]; at 1.2 µM,-21%
same,growth inhibition,[13]; at 3.7 µM,-35%
same,growth inhibition,[13]; at 11.0 µM,-44%
same,growth inhibition,[13]; at 33.0 µM,97% (active)
same,growth inhibition,[13]; at 100.0 µM,97% (active)
same,growth inhibition,[14]; at 1.2 µM,-5%
same,growth inhibition,[14]; at 3.7 µM,-13%
same,growth inhibition,[14]; at 11.0 µM,-13%
same,growth inhibition,[14]; at 33.0 µM,96% (active)
same,growth inhibition,[14]; at 100.0 µM,97% (active)
same,growth inhibition,[15]; [17],36%
same,growth inhibition,[15]; [18],99% (active)
same,growth inhibition,[15]; at 50.0 µM,92.5% (active)
same,growth inhibition,[16]; at 1.2 µM,-32%
same,growth inhibition,[16]; at 3.7 µM,-32%
same,growth inhibition,[16]; at 11.0 µM,-12%
same,growth inhibition,[16]; at 33.0 µM,97% (active)
same,growth inhibition,[16]; at 100.0 µM,97% (active)
CC1(C)CC(=O)C(/C=N/c2nc(-c3ccccc3)cs2)=C(O)C1,growth inhibition,[1]; at 1.2 µM,1%
same,growth inhibition,[1]; at 3.7 µM,5%
same,growth inhibition,[1]; at 11.0 µM,19%
same,growth inhibition,[1]; at 33.0 µM,41%
same,growth inhibition,[1]; at 100.0 µM,84% (active)
same,growth inhibition,[2]; at 1.2 µM,2%
same,growth inhibition,[2]; at 3.7 µM,2%
same,growth inhibition,[2]; at 11.0 µM,6%
same,growth inhibition,[2]; at 33.0 µM,22%
same,growth inhibition,[2]; at 100.0 µM,54%
same,growth inhibition,[3]; at 1.2 µM,-1%
same,growth inhibition,[3]; at 3.7 µM,1%
same,growth inhibition,[3]; at 11.0 µM,12%
same,growth inhibition,[3]; at 33.0 µM,27%
same,growth inhibition,[3]; at 100.0 µM,34%
same,growth inhibition,[4]; at 1.2 µM,-1%
same,growth inhibition,[4]; at 3.7 µM,-2%
same,growth inhibition,[4]; at 11.0 µM,5%
same,growth inhibition,[4]; at 33.0 µM,22%
same,growth inhibition,[4]; at 100.0 µM,77% (active)
same,growth inhibition,[5]; at 1.2 µM,-5%
same,growth inhibition,[5]; at 3.7 µM,-13%
same,growth inhibition,[5]; [17],-3%
same,growth inhibition,[5]; at 11.0 µM,-4%
same,growth inhibition,[5]; at 33.0 µM,40%
same,growth inhibition,[5]; [18],57%
same,growth inhibition,[5]; at 50.0 µM,89.9% (active)
same,growth inhibition,[5]; at 100.0 µM,84% (active)
same,growth inhibition,[6]; at 1.2 µM,2%
same,growth inhibition,[6]; at 3.7 µM,2%
same,growth inhibition,[6]; [17],0%
same,growth inhibition,[6]; at 11.0 µM,8%
same,growth inhibition,[6]; at 33.0 µM,35%
same,growth inhibition,[6]; [18],32%
same,growth inhibition,[6]; at 50.0 µM,20.1%
same,growth inhibition,[6]; at 100.0 µM,76% (active)
same,growth inhibition,[7]; at 1.2 µM,3%
same,growth inhibition,[7]; at 3.7 µM,5%
same,growth inhibition,[7]; at 11.0 µM,17%
same,growth inhibition,[7]; at 33.0 µM,45%
same,growth inhibition,[7]; at 100.0 µM,83% (active)
same,growth inhibition,[8]; [17],-5%
same,growth inhibition,[8]; [18],38%
same,growth inhibition,[8]; at 50.0 µM,94.2% (active)
same,growth inhibition,[9]; at 1.2 µM,-4%
same,growth inhibition,[9]; at 3.7 µM,-5%
same,growth inhibition,[9]; at 11.0 µM,1%
same,growth inhibition,[9]; at 33.0 µM,25%
same,growth inhibition,[9]; at 100.0 µM,61%
same,growth inhibition,[10]; [17],35%
same,growth inhibition,[10]; [18],21%
same,growth inhibition,[10]; at 50.0 µM,45.4%
same,growth inhibition,[11]; at 1.2 µM,-2%
same,growth inhibition,[11]; at 3.7 µM,-3%
same,growth inhibition,[11]; [17],-19%
same,growth inhibition,[11]; at 11.0 µM,-1%
same,growth inhibition,[11]; at 33.0 µM,23%
same,growth inhibition,[11]; [18],19%
same,growth inhibition,[11]; at 50.0 µM,75.1% (active)
same,growth inhibition,[11]; at 100.0 µM,68%
same,growth inhibition,[12]; at 1.2 µM,-2%
same,growth inhibition,[12]; at 3.7 µM,1%
same,growth inhibition,[12]; at 11.0 µM,7%
same,growth inhibition,[12]; at 33.0 µM,36%
same,growth inhibition,[12]; at 100.0 µM,82% (active)
same,growth inhibition,[13]; at 1.2 µM,0%
same,growth inhibition,[13]; at 3.7 µM,3%
same,growth inhibition,[13]; at 11.0 µM,12%
same,growth inhibition,[13]; at 33.0 µM,45%
same,growth inhibition,[13]; at 100.0 µM,81% (active)
same,growth inhibition,[14]; at 1.2 µM,2%
same,growth inhibition,[14]; at 3.7 µM,5%
same,growth inhibition,[14]; at 11.0 µM,26%
same,growth inhibition,[14]; at 33.0 µM,63%
same,growth inhibition,[14]; at 100.0 µM,83% (active)
same,growth inhibition,[15]; [17],10%
same,growth inhibition,[15]; [18],87% (active)
same,growth inhibition,[15]; at 50.0 µM,97% (active)
same,growth inhibition,[16]; at 1.2 µM,6%
same,growth inhibition,[16]; at 3.7 µM,22%
same,growth inhibition,[16]; at 11.0 µM,72% (active)
same,growth inhibition,[16]; at 33.0 µM,88% (active)
same,growth inhibition,[16]; at 100.0 µM,91% (active)
